BAZ2B block: inhibitors of human BAZ2B bromodomain. 360,000 tested, 4.4% active. Potency, µM (top dose mostly 114 µM), usual class: inhibitors. Q9UIF8. AlphaScreen BAZ2B-H3K14Ac peptide displacement; also: nearly all actives have a fitted effect of over 60% in size
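AlphaScreen luminescence quantifies BAZ2B engagement of H3K14Ac peptide; the protein and biotinylated peptide are both at 50 nM final, buffer PBS pH 7.4 with 0.01% Tween-20, all steps at room temperature.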
Sfp inh: inhibitors of Bacillus subtilis Sfp phosphopantetheinyl transferase. Q9F4F7. Biochemical Sfp PPTase activity, qHTS. Potency, µM, actives largely listed as inhibitors. 310,000 tested, 3.5% active. AID 1490;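 also: the enzyme is Sfp with the accession as filed and its product quenches rhodamine fluorescence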
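Fluorescence-quenching assay with 15 nM Sfp, 5 uM rhodamine-CoA and 12.5 uM BHQ-2-labelled ybbR peptide in pH 7.6 Hepes/MgCl2 buffer. Enzyme was pre-incubated with compound for 15 min at room temperature. Rate was taken from the 30-min fluorescence change (525/598 nm).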
G9a block: G9a (human) methyltransferase inhibition | Q96KQ7 | G9a H3K9 monomethylation, AlphaScreen, 2 h | Potency, µM (top dose mostly 102 µM), usual class: inhibitors | 350,000 tested, 8.8% active | AID 504332; also: nearly all actives have a fitted effect of over 75% in size
Target sequence (Q96KQ7 913-1193 limits assumed): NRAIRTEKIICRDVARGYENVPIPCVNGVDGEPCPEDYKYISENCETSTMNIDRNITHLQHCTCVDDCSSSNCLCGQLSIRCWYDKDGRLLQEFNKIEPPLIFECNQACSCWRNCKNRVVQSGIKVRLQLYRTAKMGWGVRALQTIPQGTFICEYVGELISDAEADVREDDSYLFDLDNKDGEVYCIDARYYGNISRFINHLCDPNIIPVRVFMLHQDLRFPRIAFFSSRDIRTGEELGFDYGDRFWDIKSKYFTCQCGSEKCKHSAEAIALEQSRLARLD
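Enzyme 20 nM + cpd, 15 min RT; add b-H3K9 pep 500 nM / SAM 20 uM; 2 h RT; anti-H3K9me1 Ab 0.5 ug/mL + SA donor / anti-rabbit acceptor beads 20 ug/mL each, 10 min; AlphaScreen read.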
HP1b binding inh: inhibitors of HP1-beta chromodomain binding to methylated histone tails; P83916; AlphaScreen HP1-beta / biotin-H3K9me3 peptide binding; Potency, µM (highest dose often 114 µM), usual class: inhibitors; 390,000 tested, 0.56% active; also: nearly all actives have a fitted effect of over 70% in size
Target sequence (P83916 whole entry, looked up): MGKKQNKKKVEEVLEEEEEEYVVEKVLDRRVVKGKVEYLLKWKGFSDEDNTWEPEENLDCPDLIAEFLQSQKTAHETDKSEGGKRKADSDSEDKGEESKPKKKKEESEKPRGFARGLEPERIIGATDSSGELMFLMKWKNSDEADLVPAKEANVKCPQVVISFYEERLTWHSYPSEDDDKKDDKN
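HP1-beta protein (50 nM final) preincubated 30 min at room temperature with biotinylated H3(1-18)K9me3 peptide (50 nM) in PBS pH 7.4, 0.01% Tween-20, then compound added for 30 min. AlphaScreen streptavidin donor/nickel chelate acceptor beads (10 ug/mL final), 30 min dark, luminescence read.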
PLK1 PBD block: blocks phosphopeptide binding to human PLK1 polo-box domain; P53350; Plk1 PBD binding of FITC phosphopeptide, fluorescence polarization; Potency, µM, actives largely listed as inhibitors; 360,000 tested, 2.8% active; also: series mostly up to about 57 µM; nearly all actives have a fitted effect of over 65% in size
JMJD2A Tudor inh: JMJD2A Tudor domain (human) inhibition; AID 504339; 390,000 tested, 4.4% active; Potency, µM (titrated, usually from 114 µM), actives largely listed as inhibitors; AlphaScreen JMJD2A-Tudor / H3K4me3 peptide binding; O75164; also: nearly all actives have a fitted effect of over 50% in size
Large screens that a line does not name were inactive. The list is not random: actives were taken first. Their share in the collection is about 12%. Calls follow the shape of the dose curve; as a rule, active = well fitted curve in the direction sought with a large enough effect; inconclusive = small, poorly fitted or top-dose-only effect, or another doubt; inactive = no such curve, though single readings can be large; an effect the other way counts as inactive or inconclusive.

CS(=O)(=O)O/N=C1\CCCCC1c1ccc([N+](=O)[O-])cc1[N+](=O)[O-] (stereo not drawn)	G9a block 40µM
O=C(COC(=O)C(Cc1ccccc1)NC(=O)c1ccc(Cl)cc1)c1ccc(Cl)cc1 (stereo not drawn)	PLK1 PBD block 11µM
O=c1[nH]c2cnn(-c3ccccc3)c2c(=O)n1O	JMJD2A Tudor inh 56µM (no result: BAZ2B block, Sfp inh, G9a block)
Cc1cccc(NC2(C(=O)O)CCCC2)c1	JMJD2A Tudor inh 35µM (no result: BAZ2B block, Sfp inh, G9a block)
Fc1ccc(CN2CCC(Cc3ccccc3)CC2)cc1F	BAZ2B block inconclusive, G9a block 10µM, JMJD2A Tudor inh 28µM
COc1ccc(NC(=O)c2c(N)no[n+]2[O-])cc1	none
COc1ccccc1N1CCN(C2CCCN(Cc3ccccc3OCCO)C2)CC1 (stereo not drawn)	G9a block 79.4µM
COc1ccc(NC2CC(=O)N(c3ccc(C(=O)O)cc3)C2=O)cc1 (stereo not drawn)	G9a block 50.1µM
CC1(C)CC(=O)C2=C(C1)NC1=C(C(=O)c3ccccc31)C2c1ccc(O)cc1 (stereo not drawn)	BAZ2B block 40µM, G9a block 25µM
CCOc1cc2sc(N3CCC(C(=O)Nc4ccccc4C(=O)OC)CC3)nc2cc1Br	none (no result: Sfp inh, PLK1 PBD block)
COc1ccc(F)cc1S(=O)(=O)NCCc1c(C)[nH]c2c(Cl)cccc12	BAZ2B block inconclusive (no result: Sfp inh, PLK1 PBD block)
COc1ccc(-c2nc(S(=O)(=O)c3ccccc3)c(N3CCN(C)CC3)o2)cc1	none (no result: BAZ2B block, Sfp inh, G9a block, HP1b binding inh, JMJD2A Tudor inh)
COc1ccc(CC(=O)OCC(=O)N2CCCc3ccccc32)cc1OC	none (no result: Sfp inh)
NC(=O)CN1C(=O)C2CCCCN2C(=O)c2ccccc21 (stereo not drawn)	none
CCCCCOc1ccccc1CN1C(=O)C(=O)c2cc(C)ccc21	BAZ2B block 6.3µM, G9a block 8.9µM, HP1b binding inh inconclusive, JMJD2A Tudor inh 18µM (no result: Sfp inh, PLK1 PBD block)
CC1=C(C(=O)N2CCN(c3cccc(C)c3C)CC2)C2(CCCCC2)OC1=O	BAZ2B block 79µM (no result: Sfp inh, PLK1 PBD block)
CC(C)Sc1nc2ccccc2[nH]1	G9a block 56µM
Cc1c(C#N)c2ccccc2n1CC(=O)N1CCCC1	HP1b binding inh inconclusive, PLK1 PBD block 29.9µM, JMJD2A Tudor inh 79.4µM
COc1ccc(N2CCN(C(=O)c3ccc4c(c3)[nH]c(=S)n3c5ccccc5nc43)CC2)cc1	BAZ2B block inconclusive, G9a block 13µM (no result: HP1b binding inh, PLK1 PBD block, JMJD2A Tudor inh)
Cc1cccc(C(=O)NCCc2nnc(SCC(=O)Nc3cccc(C(=O)O)c3)n2C)c1	none
O=S(=O)(Nc1ccc(N2CCCCC2)cc1)c1ccc(F)cc1	BAZ2B block 79µM, HP1b binding inh inconclusive, JMJD2A Tudor inh inconclusive (no result: G9a block)
CCOc1nc(NC2CCCC2)nc(N2CCC(C)CC2)n1	PLK1 PBD block 19µM
Cn1c(=O)[nH]c(=O)c2[nH]c(N(Cc3ccccc3)Cc3ccccc3)nc21	BAZ2B block inconclusive, Sfp inh 89µM, G9a block 50µM, JMJD2A Tudor inh inconclusive
COc1ccc(-c2cc(-c3ccc(C)cc3)nc3c2COc2ccccc2-3)cc1	none (no result: Sfp inh, PLK1 PBD block)
CCOCCCNc1nc(=S)[nH]c2cc(OC)c(OC)cc12	BAZ2B block inconclusive, G9a block 35µM, JMJD2A Tudor inh inconclusive
Fc1ccccc1/C=N/N1CCN(Cc2ccccc2Cl)CC1	BAZ2B block 50.1µM, Sfp inh inconclusive, JMJD2A Tudor inh 50.1µM
CC(C)(C)NC(=O)CN(C(=O)c1snc(C(=O)NC2CCCCC2)c1N)c1ccc(F)cc1	none
COc1ccccc1Nc1nc(-c2sc(NC(=O)c3ccc([N+](=O)[O-])cc3)nc2C)cs1	BAZ2B block inconclusive, G9a block 45µM (no result: HP1b binding inh, PLK1 PBD block, JMJD2A Tudor inh)
O=C(Nc1nnc2n1CCS2)c1cc(C(F)(F)F)cc(C(F)(F)F)c1	none (no result: Sfp inh, PLK1 PBD block)
CC(C)C(NC(=O)C12CC3CC(CC(C3)C1)C2)C(=O)NC1=NCCS1 (stereo not drawn)	none (no result: HP1b binding inh, PLK1 PBD block, JMJD2A Tudor inh)
CCn1c2ccccc2c2cc(NC(=O)c3ccc(=O)oc3)ccc21	BAZ2B block inconclusive, G9a block 45µM, PLK1 PBD block inconclusive
COc1ccccc1-c1nnc(SCC(=O)c2ccc(F)cc2)n1-c1ccccc1	BAZ2B block inconclusive, G9a block inconclusive (no result: Sfp inh, PLK1 PBD block)
O=C(NN1C(=O)/C(=C/c2cccs2)SC1=S)c1ccncc1	Sfp inh 79µM, G9a block 45µM
COc1ccc(NC(=O)C2CCN(C(=O)c3ccccc3)CC2)c(OC)c1	none (no result: BAZ2B block)
Cc1ccccc1CN1CCN(Cc2ccccc2C(F)(F)F)CC1	BAZ2B block 28µM, Sfp inh inconclusive, G9a block 2.8µM, JMJD2A Tudor inh 2.8µM
O=C(Cc1ccccc1)NCCS(=O)(=O)N1CCN(c2ccccc2)CC1	G9a block 50µM (no result: Sfp inh)
Cc1ccc(NC(=O)c2cccnc2)cc1S(=O)(=O)N1CCOCC1	G9a block 50µM (no result: Sfp inh)
Cn1c(CC(=O)Nc2ccc(F)cc2)nnc1SCC(=O)Nc1nncs1	none
COCCn1nnnc1C(c1cc2cc(C)cc(C)c2[nH]c1=O)N1CCN(c2ccccc2F)CC1 (stereo not drawn)	Sfp inh 13µM, G9a block 3.2µM
Cc1ccc(/C=N\NC(=O)Cn2nnc3ccccc32)o1	Sfp inh inconclusive, G9a block 89µM
CC1(C)Cc2c(c(N3CCCC3)nc3sc(C(=O)Nc4ccccc4)c(N)c23)CO1	G9a block inconclusive
CS(=O)(=O)c1ccc(Cl)c(NC(=O)CN2CCN(C(=O)c3cccs3)CC2)c1	none (no result: BAZ2B block, Sfp inh, G9a block)
O=C(O)CC(C(=O)O)n1nc(-c2ccccc2)cc1-c1ccccc1 (stereo not drawn)	JMJD2A Tudor inh inconclusive (no result: BAZ2B block)
Nc1nc(SCc2ccccc2)c2ncn(CCO)c2n1	none (no result: BAZ2B block, Sfp inh, G9a block)
O=S(=O)(Nc1ccc(S(=O)(=O)N2CCCCCC2)cc1)c1cccs1	none
O=C(NCc1ccccc1Cl)c1ccc2c(c1)nnn2C1CCCC1	none (no result: Sfp inh, PLK1 PBD block)
CCCc1ccc2oc(C(=O)N(Cc3nccn3C)C(C)C)c(C)c2c1	BAZ2B block inconclusive, G9a block inconclusive
CC(=O)Nc1nc2ccccc2n1CCOc1ccccc1	none
Cc1noc(NS(=O)(=O)c2ccc(NC(=O)/C=C/c3ccc(C(C)C)cc3)cc2)c1C	BAZ2B block inconclusive, G9a block 45µM, PLK1 PBD block inconclusive
Nc1ccc2nc(SCc3ccccc3F)sc2c1	BAZ2B block inconclusive, G9a block 22µM, HP1b binding inh inconclusive, PLK1 PBD block 15µM, JMJD2A Tudor inh 25µM

Screening data: PubChem, National Center for Advancing Translational Sciences (NCATS)
